ALDH1A1 block: qHTS Assay for Inhibitors of Aldehyde Dehydrogenase 1 (ALDH1A1). Aldehyde dehydrogenase 1A1 (Homo sapiens), P00352. AID 1030, 2008. 220,000 compounds, 7.3% hits. Purified ALDH1A1, NADH fluorescence, propionaldehyde substrate. Potency, µM (titrated, usually from 75.3 µM), for the others: at the top dose activity, negative = inhibition, most hits filed as inhibitors;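 note: potency is the fitted concentration of half-maximal effect; plate controls were no enzyme wells and a reference inhibitor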
LMNA splice mod: qHTS Assay for Modulators of Lamin A Splicing; HeLa LMNA splicing GFP/RFP minigene ratio, 48 h; Potency, µM (doses to about 46.1 µM), for inactives: top-dose ratio change, negative = inhibition, usual class: inhibitors; 200,000 compounds, 0.01% hits; AID 1487, 2009; active = well fitted inhibition curve with a large enough effect in the signal ratio, with a control signal flat, not every such curve was filed as active; inconclusive = small, poorly fitted or top-dose-only effect, or effect the other way, or a change in a side signal; the % refers to the signal ratio; note: potency is the fitted concentration of half-maximal effect
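S3 HeLa stable clones carrying a lamin A-EGFP splicing minigene plus DsRed2 were seeded at 600 cells/well in Opti-MEM with 2% FBS, pin-dosed and incubated 48 h at 37°C. Acumen cytometry (488 nm) gave the GFP/RFP total-intensity ratio.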
PNC inhibitor: High Content Assay for Compounds that inhibit the Assembly of the Perinucleolar Compartment | 140,000 compounds, 3.1% hits | PC3M PTB-GFP, PNC prevalence imaging, 16 h; stronger effect = lower value | activity change (PNC), negative = inhibition, % at 10 µM;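 active = readout at or below -70, meaning at least 70% loss of cells showing the perinucleolar compartment, a nuclear body marking cancer cells; inconclusive = readout between -30 and a set limit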;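 note: plate controls were DMSO wells for no effect and camptothecin positive control wells for full effect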
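PC3M cells stably expressing PTB-GFP, 750–1000 cells/well, treated 16 h at 37 °C with compound (23 nl of library stock), in duplicate. After paraformaldehyde fixation and Hoechst stain, imaged at 20x; PNC prevalence scored by image analysis.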
KinaseGlo FLuc: Counterscreen for Luciferase (Kinase-Glo TM) Inhibition | Kinase-Glo luciferase, ATP luminescence, 8 min | 200,000 compounds, 0.28% hits | Potency, µM (top dose mostly 38.3 µM), for the others: at the top dose activity change, negative = inhibition, most hits filed as inhibitors | Luciferin 4-monooxygenase (Photuris pensylvanica), Q27757 | AID 1379, 2008; active = well fitted inhibition curve with a large enough effect; inconclusive = small, poorly fitted or top-dose-only effect; note: potency is the fitted concentration of half-maximal effect; nearly all actives have a fitted effect of over 60% in size
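Compounds were added to a substrate mix at pH 7.2 (50 mM imidazole, 10 uM ATP, within the enzyme's linear range), followed by Kinase-Glo detection reagent; luminescence was measured after 8 minutes at ambient temperature.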
IMPase inh: qHTS Assay for Identifying the Cell-Membrane Permeable IMPase Inhibitors; Inositol monophosphatase 1 (Rattus norvegicus), P97697; CHO-M1 cells, IP1 accumulation, HTRF TR-FRET ratio; inhibition (IP1 accumulation), % at 46.1 µM; 120,000 tested, under 10 active; AID 901, 2007; active = well fitted curve in the direction sought with a large enough effect in the signal ratio, not every such curve was filed as active; inconclusive = small, poorly fitted or top-dose-only effect, or a change in a side signal; inactive = no such curve, though single readings can be large or run the other way; the % refers to the signal ratio;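 note: cells stimulated with carbachol in lithium chloride buffer; plate controls were DMSO basal wells for no effect and reference inhibitor wells for full effect; higher means more IMPase inhibition seen as more IP1 and lower FRET ratio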
Target sequence (P97697 whole entry, looked up): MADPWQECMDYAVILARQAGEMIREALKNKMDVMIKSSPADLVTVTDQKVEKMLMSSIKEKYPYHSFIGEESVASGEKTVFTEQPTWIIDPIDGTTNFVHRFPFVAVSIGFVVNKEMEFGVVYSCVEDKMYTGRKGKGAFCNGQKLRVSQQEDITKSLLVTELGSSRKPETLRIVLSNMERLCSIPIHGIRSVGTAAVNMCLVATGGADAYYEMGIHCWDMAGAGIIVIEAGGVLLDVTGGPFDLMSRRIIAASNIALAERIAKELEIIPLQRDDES
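Cellular IMPase inhibition is scored as a rise in cytosolic IP1, detected by competitive TR-FRET between d2-labelled IP1 and a europium anti-IP1 antibody. M1-expressing CHO cells were stimulated with carbachol for 30 min at 37C, with lithium (50 mM LiCl) present in the buffer.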
HPGD block: qHTS Assay for Inhibitors of HPGD (15-Hydroxyprostaglandin Dehydrogenase); AID 894, 2007; Potency, µM, for the others: top-dose activity change, negative = inhibition, usual class: inhibitors; 150,000 compounds, 4.3% hits; purified HPGD, NADH fluorescence kinetic, PGE2 substrate; note: potency is the fitted concentration of half-maximal effect
Target sequence (P15428 whole entry, looked up): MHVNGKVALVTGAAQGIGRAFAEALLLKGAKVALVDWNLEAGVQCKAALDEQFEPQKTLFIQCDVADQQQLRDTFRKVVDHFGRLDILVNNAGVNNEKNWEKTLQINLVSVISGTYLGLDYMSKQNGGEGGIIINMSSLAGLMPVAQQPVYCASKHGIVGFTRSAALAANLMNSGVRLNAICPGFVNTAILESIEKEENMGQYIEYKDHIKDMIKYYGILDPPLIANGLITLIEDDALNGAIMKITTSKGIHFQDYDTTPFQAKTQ
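NADH formation kinetics: reaction with 30 uM PGE2 and 1 mM NAD+ (final), 20 nM enzyme, Tris-HCl pH 8 with Tween 20, after 15 min compound preincubation at room temperature. Fluorescence change, last versus first of five reads.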
An asterisk follows results filed as active; ? = inconclusive; · = no result shown; [ ] = another dose, or the depositor's remark. Only some compounds are listed: those with a hit (about 10% of all), similar ones and a draw of the others. Unless noted, calls come from the whole dose curve; as a rule, active = well fitted inhibition curve with a large enough effect (not every such curve was filed as active); inconclusive = small, poorly fitted or top-dose-only effect, or another doubt; inactive = no such curve, though single readings can be large or run the other way. Unless noted, % is set by controls: 0 for no effect and ±100 for the full control effect.

SMILES | ALDH1A1 block | LMNA splice mod | PNC inhibitor | KinaseGlo FLuc | IMPase inh | HPGD block
O=C(CCCCCn1c(=S)[nH]c2ccc(Br)cc2c1=O)NCC1CCCO1 (centres undefined) | -7% | 0% | 1 | 3% | -4 | 2.8µM*
O=C(Oc1ccccc1)N1CCC[C@@]2(CCN(c3ncccn3)C2)C1 | ? | · | · | -1% | · | -11%
CNC(=S)Nc1cc(C(F)(F)F)ccc1Cl | 4% | 12% | -86* | 0% | · | -7%
O=C(CSc1nnc(COc2ccccc2)o1)Nc1cc(C(F)(F)F)ccc1Cl | · | · | · | · | 0 | ·
Cc1nc2ccccc2c(=O)n1/N=C/c1ccc(N(C)C)cc1 | 16µM* | -5% | -13 | -5% | -2 | -6%
COc1ccc2c3c(cccc13)C(=O)N(O)C2=O | ? | ? | -3 | 3% | · | -15%
NC1=NC(=O)/C(=C\c2cccnc2)S1 | -5% | ? | · | 1% | · | ·
CCC1SC2=NC(C)=C(C(=O)OC)C(c3ccc(C)cc3)N2C1=O (centres undefined) | 14µM* | 6% | ? | 3% | 3 | -24%
COc1ccc(CCNC(=O)c2ccc3c(c2)N(Cc2ccc(Cl)cc2)C(=O)c2ccccc2S3)cc1OC | · | -18%[46 µM] | · | · | · | ·
O=C(/C=C/c1ccc(OCc2ccccc2)c(OCc2ccccc2)c1)c1cccnc1 | 7.1µM* | ? | -16 | -2% | 11 | -25%
COC(=O)N1[C@H](C)C=C[C@]1(Cc1ccccc1)C(=O)NCc1ccccn1 | ? | · | · | -9% | · | -6%
CN(C)S(=O)(=O)c1ccc2[nH]cc(/C=C/c3nc4ccccc4c(=O)n3-c3ccccc3)c2c1 | ? | ? | -80* | -5% | -3 | 256%
O=C(CCCn1c(=S)[nH]c2ccccc2c1=O)N1CCCCC1 | ? | -5% | -13 | 3% | 3[1.84 µM] | 10µM*
CCOCCOC(=O)c1[nH]c2c(c1C)C(=O)CC(c1cccs1)C2 (centres undefined) | 4% | 4%[9.22 µM] | · | -2% | · | ·
COc1ccc2c(c1OC)C(=O)N1c3ccccc3N=C(c3ccc([N+](=O)[O-])cc3)CC21 (centres undefined) | 10µM* | -13% | 41 | 1% | 4 | 35µM*
Cc1cc(C)n(C(=O)c2ccc(Cn3nc(C)c(Br)c3C)o2)n1 | 0% | -7% | -100* | -1% | -4 | -6%
CCn1cc(NC(=O)CCl)c(C)n1 | 4.5µM* | ? | · | -1% | · | ·
Nc1cc2nsnc2cc1Br | 7.9µM* | 17% | 34 | -1% | ? | -16%
Cc1ccc(C(=O)Nc2cccc(C(=O)OCc3cc(=O)n4c5c(sc4n3)CCCC5)c2)cc1 | · | -22%[46 µM] | · | · | · | ·
O=C(O)CC1SC(=Nc2ccccc2)N(c2ccccc2)C1=O (centres undefined) | -2% | 15% | ? | 2% | 6 | -6%
NC1=NC(=O)CC(C(=O)Nc2cccc3ccccc23)S1 (centres undefined) | -13% | 7%[9.22 µM] | · | -1% | · | ·
COC(=O)[C@@]1(Cc2ccccc2)[C@H]2c3cc(C(=O)N(C)C)n(CCO)c3C[C@H]2CN1C(=O)c1ccccc1 | 7% | · | · | 0% | · | -4%
CCN1C(=O)S/C(=C/c2ccc(Sc3nc4ccccc4[nH]3)o2)C1=O | 9% | ? | ? | -2% | 6 | 13µM*
CC1(C)CC(=O)c2sc(NC(=O)CN3CCCCC3)nc2C1 | 20µM* | 23% | -7 | 2% | -1 | -20%
C=C[C@@H](C1=CC(=O)C(OC)=C(OC)C1=O)c1ccccc1 | -10% | · | · | 3% | · | 20µM*
SMILES | ALDH1A1 block | LMNA splice mod | PNC inhibitor | KinaseGlo FLuc | IMPase inh | HPGD block
COc1ccc(OCCCC(=O)Nc2nc(-c3ccccn3)cs2)cc1 | 32µM* | -11%[46 µM] | · | 0% | · | ·
Cc1ccc(Cl)cc1N | -11% | · | · | · | · | -10%
COc1ccc(N(C(=O)c2ccco2)C(C(=O)NC2CCCC2)c2ccc(N(C)C)cc2)cc1 (centres undefined) | 2.5µM* | 4% | -24 | 1% | -2 | -4%
Cc1nnc2n(Cc3ccccc3)c(=O)c3c4c(sc3n12)COC(C)(C)C4 | 13µM* | 29% | 15 | 1% | 7 | 16µM*
Cc1ccc2c(C)c(C(=O)N3CCC(c4nc5ccccc5s4)CC3)oc2c1C | · | -2%[46 µM] | · | · | · | ·
COc1cc(NC(=O)c2cnc3c(-c4ccc(F)cc4)c(C)nn3c2C)cc(OC)c1 | · | 13%[46 µM] | · | · | · | ·
CCC(C)n1c(SCc2ccc([N+](=O)[O-])cc2)nc2ccsc2c1=O (centres undefined) | 7% | ? | -119* | -6% | 7 | -4%
Cn1c(=O)c2c(nc(SCC(=O)OCc3ccccc3)n2C)n(C)c1=O | 0% | -7% | -96* | 0% | -9 | 3%
COc1cccc(NC(=O)/C(C#N)=C/c2c(C)n(Cc3ccccc3)c3ccccc23)c1 | · | · | · | · | 2 | ·
CCN1C(=O)CC(N2CCOCC2)C1=O (centres undefined) | 3% | 8% | 6 | -4% | 2 | 3%
Cc1ccc(C)c(NC(=O)CSc2nnc([C@@H]3CCCN3C(=O)OC(C)(C)C)o2)c1 | 5% | 3% | -119* | · | 9 | ·
COCCCNC(=O)CN(CCc1ccccc1)S(=O)(=O)c1ccc(OC)cc1 | ? | · | · | 5% | · | ·
N/C(=N\OC(=O)/C=C/c1ccccc1)c1ccncc1 | 3% | · | · | -3% | · | ·
Cc1ccc(CNC(=O)C23CN(Cc4ccccc4)CC2C(c2cccc([N+](=O)[O-])c2)=NO3)cc1 (centres undefined) | ? | -8% | 48 | 2% | 5 | -22%
O=C(CC1Sc2ccccc2NC1=O)Nc1cccc(-c2nnc3n2CCCCC3)c1 (centres undefined) | -1% | 0% | -13 | -6% | 3 | 32µM*
O=C(O)c1ccc(NC(=S)NC(=O)c2ccc(-c3ccccc3)cc2)cc1 | 8.9µM* | · | · | -2% | · | ·
O=C1C[C@@H](O)[C@@H](O)[C@@H]2[C@H]3C(=O)N(c4ccc(F)cc4F)C(=O)[C@@H]3CC[C@H]12 | -3%[13.5 µM] | · | · | · | · | ·
COc1ccccc1C(=O)NC(=S)Nc1ccc(N2CCOCC2)c(Cl)c1 | 11µM* | · | · | 1% | · | ·
CCCCC(=O)NNC(=S)NC(=O)CCC | -12% | -11% | -11 | 4% | 8 | -14%

Bioassay records deposited in PubChem BioAssay by National Center for Advancing Translational Sciences (NCATS).
